Assay outcomes from PubChem.
The list is not random: actives were taken first. Their share in the collection is about 2.5%.
p53ts 39C kill – qHTS Screen for Compounds that Selectively Target Cancer Cells with p53 Mutations: Cytotoxicity of p53ts Cells at the Nonpermissive Temperature | H1299-p53A138V viability at 39C, ATP luminescence, 24 h | Potency, µM (doses to about 46.1 µM), without a hit: at the top dose activity change, negative = cell killing, actives largely listed as cytotoxic | 1.5% of 130,000 active; further: nearly all actives have a fitted effect of over 55% in size
Luciferase inh – qHTS Assay for Inhibitors of Firefly Luciferase; Potency, µM (titrated, usually from 57.1 µM), without a hit: at the top dose activity change, negative = inhibition, hits mostly inhibitors; Luciferin 4-monooxygenase (Photinus pyralis), P08659; purified firefly luciferase, luminescence, 8 min; 2.2% of 72,000 active; AID 411, 2009; further: nearly all actives have a fitted effect of over 40% in size
Target sequence (P08659 whole entry, looked up): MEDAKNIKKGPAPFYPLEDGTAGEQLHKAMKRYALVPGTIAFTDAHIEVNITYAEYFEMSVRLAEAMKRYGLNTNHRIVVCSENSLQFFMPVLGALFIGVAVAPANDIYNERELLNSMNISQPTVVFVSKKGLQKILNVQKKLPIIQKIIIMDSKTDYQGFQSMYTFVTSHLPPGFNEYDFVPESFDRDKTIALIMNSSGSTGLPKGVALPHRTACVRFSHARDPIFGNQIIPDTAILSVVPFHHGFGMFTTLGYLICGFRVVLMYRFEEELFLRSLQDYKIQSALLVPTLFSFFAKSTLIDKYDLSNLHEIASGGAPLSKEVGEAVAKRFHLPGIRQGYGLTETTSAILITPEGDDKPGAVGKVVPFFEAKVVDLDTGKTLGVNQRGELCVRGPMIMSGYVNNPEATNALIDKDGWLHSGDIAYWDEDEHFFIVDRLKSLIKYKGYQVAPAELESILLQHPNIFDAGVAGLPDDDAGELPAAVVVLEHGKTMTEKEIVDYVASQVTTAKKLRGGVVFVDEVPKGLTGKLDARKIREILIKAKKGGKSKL
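Firefly luciferase (PKLight detection mix) with 10 uM ATP in pH 7.2 imidazole buffer (KCl, MgCl2, Tween 20, BSA). Compounds tested across a concentration series (qHTS). Luminescence read after 8 min at ambient temperature.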
p53ts 32C tox – qHTS Screen for Compounds that Selectively Target Cancer Cells with p53 Mutations: Cytotoxicity of p53ts Cells at the Permissive Temperature. H1299-p53A138V at 32C, ATP luminescence viability, 24 h. Potency, µM (top dose mostly 46.1 µM), for the others: top-dose activity change, negative = cytotoxicity, usual class: cytotoxic. 0.93% of 130,000 active. AID 924, 2007;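 further: 0% = DMSO and -100% = full killing by reference compound; nearly all actives have a fitted effect of over 55% in size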
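Cells: H1299 p53ts (A138V), 600/well, pre-incubated 16–30 h at 37C. Cpd up to 46 uM, 24 h, 32C. Readout: ATPlite luminescence, 20 min RT. Normalization: DMSO vs tamoxifen 100 uM. AC50 by Hill equation.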
Starred values were filed as active, the others as inactive; ? = inconclusive; · = no result given; [ ] = remark or other dose. The call rests on the fitted dose curve; in most records, active means well fitted curve in the direction sought with a large enough effect; inconclusive means small, poorly fitted or top-dose-only effect, or another doubt; inactive means no such curve, though single readings can be large; an effect the other way counts as inactive or inconclusive. Unless noted, on the % scale 0 is the no-effect control and ±100 the full control effect; potency means the concentration at half of the fitted maximal effect.

SMILES | p53ts 39C kill | Luciferase inh | p53ts 32C tox
COc1ccc(C(=O)CC2(O)C(=O)N(Cc3ccccc3)c3ccc(Br)cc32)cc1 (stereo not drawn) | 12.6µM* | · | 15.4%
COc1ccc2cc(-c3nc(-c4ccc(N(C)C)cc4)no3)c(=O)oc2c1 | -7.8% | · | 1.4%
CCOc1ccccc1NC(=O)c1sc2nc(-c3ccc(OC)cc3)ccc2c1N | 3.98µM* | · | 6.31µM*
COCCNC(=O)c1cccc(Nc2nc3ccccc3n3nnnc23)c1 | -6.8% | · | 5.0%
CCCCNc1ncnc2c1nnn2C | -22.2% | · | -13.1%
CC1(C)CC(=O)c2sc(NC(=O)c3cccs3)nc2C1 | 1.58µM* | · | 1.58µM*
Cc1ccc2cc3cc(C(=O)N4CC(C)CC(C)C4)oc3nc2c1 (stereo not drawn) | -18.1% | -6.5% | -1.6%
CC(C)c1ccc(NC(=O)C(Cc2ccccc2)n2cccc2)cc1 (stereo not drawn) | ? | · | 10.0%
C[C@@H]1O[C@@H](OC[C@@H]2O[C@@H](Oc3c(-c4ccc(O)c(O)c4)oc4cc(O)cc(O)c4c3=O)[C@H](O)[C@H](O)[C@@H]2O)[C@H](O)[C@H](O)[C@@H]1O | · | -1.0%[11.4 µM] | ·
CCOC(=O)Cc1c(C)c2ccc(N(CC)CC)cc2oc1=O | -6.1% | -4.3% | -0.2%
O=C(CC1(O)C(=O)N(CCc2ccccc2)c2ccc(Br)cc21)c1ccccc1 (stereo not drawn) | ? | · | -28.8%
CC(C)C[C@H](NC(=O)[C@@H](NC(=O)N[C@@H](Cc1ccccc1)C(=O)O)[C@H]1CCN=C(N)N1)C(=O)N[C@H](C=O)Cc1ccccc1 | · | 0.0%[11.4 µM] | ·
Cc1ccc2c(c1)c(C)c(C)n2CC(O)CN1CCOCC1 (stereo not drawn) | -8.8% | -0.3% | 5.0%
Cc1ccc(S(=O)(=O)Oc2cc(S(=O)(=O)O)cc3cc(S(=O)(=O)O)cc(N)c23)cc1 | 10.0%[9.22 µM] | 0.5%[11.4 µM] | 5.3%[9.22 µM]
CC(=O)c1ccc(NC(=O)c2ccn[nH]2)cc1 | 10µM* | 25.1µM* | 12.6µM*
O=C(Nc1cccc(-c2nc3cccnc3s2)c1)c1ccco1 | -14.6% | 20µM* | -28.9%
O=C(CSc1nc2c(c(=O)[nH]1)CN(Cc1ccc(F)cc1)CC2)Nc1cccc(C(F)(F)F)c1 | -9.4% | · | 2.1%
COCCCNC(=O)c1c(NC(=O)c2nc(S(C)(=O)=O)ncc2Cl)sc2c1CCCC2 | ? | · | 11.3%
S=C(S)NCCCn1ccnc1 | 10.4%[9.22 µM] | 0.3%[11.4 µM] | 5.6%[9.22 µM]
CCC(=O)N1CCc2cc(CNC(=O)c3cccc(N(C)C)c3)ccc21 | 6.2% | · | 0.3%
N#Cc1c(/N=C/c2cccs2)sc2c1CCCCC2 | 10µM* | 2µM* | 7.94µM*
COC(=O)[C@H](CCSC)NC(=O)C/C=C\[C@@H](C)[C@@H](CO)OC | -5.5%[9.22 µM] | 1.2%[11.4 µM] | 6.5%[9.22 µM]
CCOCCCNC(=O)C(NC(=O)C1CCC(C)CC1)C(C)C (stereo not drawn) | 12.7% | · | 7.7%
CCCCS(=O)(=O)c1oc(-c2ccc(F)cc2)nc1S(=O)(=O)c1ccc(C)cc1 | 3.98µM* | · | 12.6µM*
CCN(CC)c1ccc2c(C)cc(=O)oc2c1 | -5.6% | · | -2.4%[1.84 µM]
SMILES | p53ts 39C kill | Luciferase inh | p53ts 32C tox
O=C1C2=C(Nc3cc([N+](=O)[O-])ccc3N2)O[C@@H]1c1ccc([C@H]2OC3=C(Nc4ccc([N+](=O)[O-])cc4N3)C2=O)cc1 | 18.2%[9.22 µM] | -9.8%[11.4 µM] | 5.3%[9.22 µM]
Ic1ccc2c(c1)N(c1ccccc1)c1cc(Nc3ccc4nc5ccc(I)cc5[n+](-c5ccccc5)c4c3)ccc1N2 | 5.5%[9.22 µM] | -4.0%[11.4 µM] | 0.7%[9.22 µM]
COCCCNC(=O)c1ccc(-c2nc(CS(=O)(=O)c3ccc(C)cc3)c(C)o2)cc1 | -8.5% | · | -4.6%
O=C(Nc1cnn(Cc2ccc(F)cc2)c1)c1cc(-c2ccc(Br)cc2)on1 | -1.7% | 0.1% | 3.7%
CCOCc1cc(CN2CCN(c3cccc(Cl)c3)CC2)c(O)c2ncccc12 | 3.16µM* | · | -7.3%
O=C(Nc1ccc2c(c1)OCCO2)c1ccc(NC(=O)C2CCCO2)cc1 (stereo not drawn) | ? | 12.6µM* | ?
O=C(O)c1ccccc1NS(=O)(=O)c1ccccc1F | 6.6% | · | 7.9%
COc1cc(COc2cc(N)c(Cl)cc2C(=O)CCC2CCN(CCNS(C)(=O)=O)CC2)cc(OC)c1 | 31.6µM* | -0.9% | 31.6µM*
Cc1ccc(C(=O)Nc2ncc(Cc3ccccc3)s2)o1 | ? | 12.6µM* | ?
CCCCOC(=O)c1cc2c(cn1)[nH]c1ccccc12 | -12.9% | ? | -2.3%
O=C(N/N=C1/C[C@@H](O)[C@@H](O)[C@@H]2[C@@H]3C(=O)N(C[C@@H]4CCCO4)C(=O)[C@H]3CC[C@H]12)OCc1ccccc1 | 10.4%[9.22 µM] | -0.9%[11.4 µM] | 3.9%[9.22 µM]
CC(C)C(=O)Nc1cccc(-c2cn3ccsc3n2)c1 | -2.9% | ? | ?
